Broadly, the inhibition is the change of the read-out against control, counted positive when it falls.

Here are results for 95 molecules from PubChem BioAssay AID624330 (Southern Research Specialized Biocontainment Screening …, 2012).

Each structure is given as a SMILES string. The campaign covered roughly 340,000 compounds. About 2,100 (0.62%) were called active. The list is a sample of the results. Entries with a potency or affinity are not part of this list. A number with no mark means an inactive call.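 Rule for the calls: active = first-screen hits whose inhibition reached a set limit at any dose in the follow-up dose series; inconclusive = inhibition above the set first-screen limit but never retested; inactive = the rest.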

This assay deals with Rac GTPase-activating protein 1 (Homo sapiens) (UniProt Q9H0H5). In words: MgcRacGAP GTPase-activating activity inhibitors, confirmation, biochemical, ADP Hunter fluorescence, primary and confirmatory (AID 624330).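 Note: fluorescence reports GDP produced by GAP-driven GTP hydrolysis.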 The following applies: MgcRacGAP-stimulated Rac1 GTP hydrolysis, at 30 µM, hits give high values, GST-tagged Rac1 F28L mutant substrate.
Sequence of Rac GTPase-activating protein 1 (Homo sapiens) (Q9H0H5 whole entry, looked up): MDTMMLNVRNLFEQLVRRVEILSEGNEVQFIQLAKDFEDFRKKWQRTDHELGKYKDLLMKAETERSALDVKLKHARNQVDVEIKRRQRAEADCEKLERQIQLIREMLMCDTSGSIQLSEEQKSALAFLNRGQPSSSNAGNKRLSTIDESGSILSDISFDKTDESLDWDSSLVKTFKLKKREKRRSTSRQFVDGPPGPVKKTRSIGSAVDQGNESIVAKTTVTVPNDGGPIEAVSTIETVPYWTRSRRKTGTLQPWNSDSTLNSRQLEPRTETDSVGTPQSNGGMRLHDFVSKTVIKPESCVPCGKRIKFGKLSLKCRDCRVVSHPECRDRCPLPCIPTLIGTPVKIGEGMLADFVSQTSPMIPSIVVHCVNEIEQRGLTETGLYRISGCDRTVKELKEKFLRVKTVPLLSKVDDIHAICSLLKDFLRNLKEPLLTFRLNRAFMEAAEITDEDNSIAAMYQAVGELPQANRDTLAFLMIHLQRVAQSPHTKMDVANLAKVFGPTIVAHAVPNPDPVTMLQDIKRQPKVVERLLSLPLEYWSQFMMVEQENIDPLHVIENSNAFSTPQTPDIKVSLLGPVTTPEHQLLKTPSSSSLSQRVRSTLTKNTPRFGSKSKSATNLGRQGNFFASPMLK
Turning to `COC(=O)CNC(=O)c1nn(-c2cccc(OC)c2)c(=O)c2ccccc12`, the inhibition is 7.12%. `CCOC(=O)C1CCN(Cc2coc3c(Cl)cc(Cl)cc3c2=O)CC1`: the inhibition is 14.9%. With `O=c1c(CN2CCN(c3cccc(Cl)c3)CC2)coc2c(Cl)cc(Cl)cc12` the figure was 1.43%; with `CCOC(=O)c1cnc2c(cnn2C)c1NCCC(O)C(F)(F)F` (stereo not given), 12.4%; with `COc1ccc(CCC(=O)NC2CCCc3ccccc32)cc1OC` (stereo not given), 5.44%. With `COc1ccc(NC(=O)c2cc3n(n2)C(C(F)(F)F)CC(c2ccco2)N3)cc1` (stereo not given) the figure was 14.5%; with `CCOc1ccc(NC(=O)c2cc3n(n2)C(C(F)(F)F)CC(c2ccco2)N3)cc1` (stereo not given), 6.77%. In the case of `CCN(C[C@H]1N[C@@](Cc2ccccc2)(C(=O)OC)[C@H]2C(=O)N(Cc3ccccc3)C(=O)[C@@H]12)C(=O)COc1ccccc1`, the inhibition is 2.94%. Turning to `Cc1cc2[nH]c3ccccc3c2c(C)n1`, the inhibition is 5.1%. For `Cc1cc2c([nH]c3ccccc32)c(C)n1`, the inhibition is 17.6%. Regarding `Cc1cc(NCc2ccncc2)ccc1Br`, the inhibition is 22.5%.

Turning to `Cc1ccc(CNc2ccc3c(c2)OCO3)cc1`, the inhibition was 10.4%. With `O=C(NCc1ccncc1)C(=O)Nc1ccc2c(c1)OCO2`, the inhibition is 3.26%. With `O=C(NCc1ccncc1)Nc1ccc2c(c1)OCO2` the figure was 14.7%; with `COc1ccc(CN(C)C(=O)Cc2ccc(OC)c(S(=O)(=O)N3CCOCC3)c2)cc1`, 6.77%. As for `O=C1CSC(c2cn(-c3ccccc3)nc2-c2cc3ccccc3oc2=O)N1Cc1cccnc1` (stereo not given), the inhibition is -1.18%. In the case of `CCN(CC)CCCN(C(=O)c1ccccc1F)c1nc(-c2ccc(OC)cc2)cs1`, the inhibition was 13.2%. As for `c1ccc(C2=NN(c3ccccc3)CC2)cc1`, the inhibition was 10.1%. `CSc1nnc(-c2nnc(SC)n2-c2ccccc2)n1-c1ccccc1`: the inhibition was 5.06%. On to `COC(=O)C1=C(C)NC(=O)NC1c1ccc(OCC(=O)N2CCCCC2)cc1` (stereo not given), for which the inhibition is 6.29%. In the case of `CC1(C)OC(=O)C=C[C@]2(C)[C@H]3CC[C@@]4(C)[C@H](C(=O)O)OC(=O)[C@H]5O[C@]54[C@]3(C)C(=O)C[C@@H]12`, the inhibition was 10.6%.

`C[C@@H]1CN([C@H](C)CO)S(=O)(=O)c2ccc(C#Cc3ccccc3)cc2O[C@@H]1CN(C)C(=O)CN(C)C`: the inhibition is 10.8%. With `CCOc1ccc(/C=N/NC(=O)Cc2csc(Nc3cccc(C(F)(F)F)c3)n2)cc1` the figure was 13.7%; with `Cc1ccc(/C=C/C(=O)Nc2ccncc2)o1`, 8.37%.

With `Cc1ccc(/C=C/C(=O)Nc2ccc([N+](=O)[O-])cc2)o1`, the inhibition was 5.27%.

Turning to `O=C(O)C1C2C=CC3(CN(c4cccc(C(F)(F)F)c4)C(=O)C13)O2` (stereo not given), the inhibition was 2.13%.

Take `Cc1cc(C)cc(N(CC(=O)N2CCCC2)S(C)(=O)=O)c1`: the inhibition was 0.27%. Consider `COc1ccccc1C(CNC(=O)CNC(=O)c1ccccc1Cl)N1CCCC1` (stereo not given), for which the inhibition is 4.57%. With `CCOCCCNC(=O)/C(C#N)=C/c1ccc(C)o1`, the inhibition is -11.1%. With `CCOCCCNC(=O)/C(C#N)=C/c1ccc(Cl)c([N+](=O)[O-])c1` the figure was 2.68%. As for `O=S(=O)(c1ccccc1)c1nc(Nc2cccc(O)c2)sc1Cl`, the inhibition was 8.03%. For `COc1ccccc1NC(=O)c1cc2ccccc2o1` the value was 10.9%; for `COc1ccc2[nH]c3c(c2c1)CNCC3`, 17.4%; for `CCN1CCCC1CNC(=O)C(=O)Nc1ccc(OC)cc1` (stereo not given), 8.81%. With `O=C(CNCC1CCCCC1)Nc1ccc(OC(F)(F)F)cc1`, the inhibition was 19.5%.

Regarding `O=C(CN(Cc1ccco1)C(=O)CNS(=O)(=O)c1ccc(F)cc1)NCc1ccco1`, the inhibition is 7.49%.

Consider `COCc1cc(/C=N\NC(=O)c2ccc(Cl)cc2)ccc1OC`, for which the inhibition was 7.25%. As for `Cc1ccc(Cn2nnc3c(=O)[nH]c(C4CCCN(C(=O)Nc5ccc(F)cc5)C4)nc32)cc1` (stereo not given), the inhibition was 2.33%.

For the molecule `Cc1c2ccncc2cc2c1[nH]c1ccccc12`, the inhibition was 8.32%. For the molecule `COc1ccc2[nH]c3c(Cl)ncnc3c2c1`, the inhibition is 2.77%. `COc1ccc2[nH]c3c(=S)nc[nH]c3c2c1`: the inhibition was 16.8%. With `COc1ccc2[nH]c(C)cc(=O)c2c1` the figure was 17.3%. Take `CC(C)C(=O)N(Cc1cc2ccccc2[nH]c1=O)C(C)(C)C`: the inhibition was 4.65%.

As to `Cc1ccc(S(=O)(=O)N2CCN(C(=O)COC(=O)CC(C)c3ccccc3)CC2)c(C)c1` (stereo not given), the inhibition is -1.45%. For `COc1ccccc1NC(=S)NCC1CCCO1` (stereo not given) the value was 8.32%; for `Cc1cc(F)ccc1S(=O)(=O)N1CCCOC1CNC(=O)C(=O)NCC(C)C` (stereo not given), 3.59%; for `O=C(CCC(=O)c1cccs1)NCc1ccncc1`, 8.09%. As for `COc1ccccc1CNS(=O)(=O)CCNCc1ccco1`, the inhibition is 7.98%. For `Cc1ccc(CCNc2ccccc2C)cn1`, the inhibition is 6.7%. As to `Cc1ccc(NCCc2ccc(C)nc2)cc1`, the inhibition is 24.8%. Regarding `Cc1[nH]c2ccccc2c1/C=N/NC(N)=S`, the inhibition is 15.4%. With `Cc1ccc(/C=N/Nc2nncn2N)cc1` the figure was -7.75%. Regarding `Cc1[nH]c2ccccc2c1/C=N/n1cnnc1`, the inhibition was 11.3%.

For the molecule `CCc1nnc(N/N=C/c2c(Cl)cccc2Cl)n1N`, the inhibition is 6.89%.

For the molecule `CCc1nnc(N/N=C/c2ccccc2F)n1N`, the inhibition is -6.59%. For `CCc1nnc(N/N=C/c2cc(C)c(C)cc2C)n1N` the value was 8.58%; for `Cc1ccc(CN(C)C(=O)CSc2nnc3n2CCCCC3)c(C)c1`, -1.85%. Regarding `CCC(C(=O)OC)n1cnc2c(nnn2-c2cccc(Cl)c2)c1=O` (stereo not given), the inhibition was -2.79%. As for `COc1ccc(N2CCN(C(=O)c3sc4ncn(CC(=O)N5CCCCC5)c(=O)c4c3C)CC2)cc1`, the inhibition is 22.1%. `O=C(NC1CCSc2ccccc21)c1cc(S(=O)(=O)N2CCOCC2)ccc1Cl` (stereo not given): the inhibition was 0.41%. As to `N#Cc1ccsc1NC(=O)CCN1C(=O)C2CCCCC2C1=O` (stereo not given), the inhibition is -1.49%. As to `C/C(=N\NC(=O)c1c(Cl)cnn1C)c1cccc(NC(=O)c2ccc(C)cc2)c1`, the inhibition is 2.57%. For `COC(=O)/C(=C\c1ccc([N+](=O)[O-])cc1)NC(=O)c1ccccc1`, the inhibition was -0.53%. With `CCO[C@@H]1OC(C(=O)NC2CC2)=C[C@H](c2ccccc2)[C@H]1CCCO`, the inhibition is 2.47%. With `COC1=C(N)C(=O)c2nc(C)ccc2C1=O` the figure was -3.53%; with `COC1=C(Br)C(=O)c2ncccc2C1=O`, -0.95%; with `COc1ccc(CN(CC(=O)NCc2ccco2)C(=O)CNS(=O)(=O)c2ccc(C)cc2)cc1`, -1.32%. Take `COc1ccc(CCCN2CCC(CN3CCNC(=O)C3=O)CC2)cc1OC`: the inhibition is 15.8%.

As to `COc1ccc(/C=N/N2CCN(c3ccc(Cl)cc3)CC2)cc1O`, the inhibition is 13.4%.

As for `C[C@H](NC(=O)c1ccc(Cl)cc1)C(=O)NNC(=O)c1cccs1`, the inhibition was 4.07%.

Regarding `O=C(O)/C(=C\c1ccc(Cl)c([N+](=O)[O-])c1)c1ccc(S(=O)(=O)N2CCCCC2)s1`, the inhibition is 9.75%. As for `COc1cc(/C=C/C(=O)OCC(=O)c2c(N)n(C)c(=O)n(C)c2=O)ccc1O`, the inhibition was 17%.

As to `COc1ccc(/C=C/C(=O)OCC(=O)c2ccc[nH]2)cc1`, the inhibition was 2.04%. For `COc1cc(/C=C/C(=O)OCC(=O)c2ccc[nH]2)cc(OC)c1OC` the value was 1.61%; for `O=C(/C=C/c1ccco1)OCC(=O)c1ccc(OC(F)F)cc1`, 7.34%. `Cn1c(NN)nc2sc3c(c2c1=O)CC(C)(C)OC3`: the inhibition is -17.1%.

With `O=S(=O)(Nc1ccc(N2CCOCC2)cc1)c1ccc(F)cc1`, the inhibition is 6.7%. With `CSCC[C@H](NS(=O)(=O)c1ccc(C)cc1)C(=O)N1CCC(C(=O)N[C@@H](C)C(=O)O)CC1` the figure was -1.38%.

`O=C(CN1CCN(c2cccc(C(F)(F)F)c2)CC1)N(C1CC1)C1CCS(=O)(=O)C1` (stereo not given): the inhibition is -5.48%. On to `O=C(CN1CCN(c2ccc(F)cc2)CC1)N(C1CCCC1)C1CCS(=O)(=O)C1` (stereo not given), for which the inhibition was 3.6%.

Regarding `CCOC(=O)c1c(C)[nH]c(C(=O)OCC(=O)Nc2cc(C)c(Cl)cc2OC)c1C`, the inhibition was 10.4%. Consider `Cc1ccc(NC(=O)N2CCCC2C(=O)NCc2ccc3c(c2)OCO3)cc1` (stereo not given), for which the inhibition was 2.95%. With `CC(C)Nc1nc(Oc2ccc(=O)n(-c3ccccc3)n2)nc(N(C)C)n1`, the inhibition is 12%. For the molecule `COc1cccc(N2CCN(C(=S)Nc3ccc(C)cc3C)CC2)c1`, the inhibition was 12.4%. As for `O=C(Nc1ccc(F)cc1)c1cncs1`, the inhibition was 9.26%.

As to `C=CC[n+]1ccc(/C=C2\C=Cc3cc(C)ccc3N2CC)c2ccccc21`, the inhibition is 17%. Turning to `CC[n+]1c(/C=C2\C=C(C)CC(C)(C)C2)sc2ccccc21`, the inhibition is 31.8%. As to `CCc1cc2c(SCC(=O)NC3CCCC3)ncnc2s1`, the inhibition is 6.67%. With `COc1cccc(NC(=O)[C@@H]2CCC(=O)N2C2OC(=O)c3ccccc32)c1` (stereo not given in full) the figure was -0.84%; with `CC(=O)Nc1ccc(NC(=O)Cn2cnc(S(=O)(=O)N3CCOCC3)c2)cc1`, -16.8%. With `Cc1ccc(CSCCNC(=O)CSCc2ccc([N+](=O)[O-])cc2)cc1`, the inhibition was 6.03%.

For `Cc1ccc(CNC(=O)CSCc2ccccc2)cc1`, the inhibition is 10.2%.

Turning to `Cc1ccc(CCNC(=O)CSCc2ccc(F)cc2)cc1`, the inhibition was 8.48%. `Cc1ccc(CSCC(=O)NCCc2ccccc2)cc1`: the inhibition was -4.12%.

For the molecule `CC1=C(C#N)C(c2ccc(O)cc2)C(C#N)=C(C)N1`, the inhibition was 11.8%.
